The source of these data is PubChem BioAssay.

Experiment [1] can be described thus: binders of probe aFSTL3 on microarray, primary screen, stem cell growth factor project, biochemical, small-molecule microarray, fluorescence 635/667 (AID 1064).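 Also: measures binding of the biotinylated anti-FSTL3 antibody to printed compounds.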 As to conditions: higher = more signal.
A short description of experiment [2]: binders from COS7 lysate, DM2A8 probe, primary screen, torsin A project, cell lysate, small-molecule microarray, fluorescence 635/667 (AID 1065). As to conditions: higher = more signal, COS7 lysate expressing mutant human TOR1A.
Experiment [3] can be described thus: binders of probe aFGF2 on microarray, primary screen, stem cell growth factor project, biochemical, small-molecule microarray, fluorescence 635/667 (AID 1067).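 Also: measures binding of biotinylated aFGF2 protein to printed compounds on slides; z-score merges feature fluorescence and signal-to-noise across triplicate slides.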 As to conditions: higher = more signal.
The nature of experiment [4]: binders of probe aFGF10 on microarray, primary screen, stem cell growth factor project, biochemical, small-molecule microarray, fluorescence 635/667 (AID 1071).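 Also: score merges 667 nm spot intensity and signal to noise from triplicate slides.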 As to conditions: higher = more signal.
For experiment [5], the target named is Neurogenic locus notch homolog protein 2 (Homo sapiens) (UniProt Q04721). As to the kind of experiment: Notch2 binders on small-molecule microarrays, primary screen, biochemical, small-molecule microarray, 635 nm fluorescence, stem cell growth factors (AID 1073). Conditions: Notch2 binding, higher = more signal.
Experiment [6] addresses Pro-neuregulin-1, membrane-bound isoform (Homo sapiens) (UniProt Q02297). As to the kind of experiment: NRG1 binders on small-molecule microarrays, primary screen, psychiatric disease protein project, biochemical, small-molecule microarray, fluorescence 635/667 (AID 1075).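 Also: score combines 667 nm spot fluorescence with signal to noise.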 As to conditions: NRG1 binding, 635 nm fluorescence, higher = more signal.
Experiment [7] relates to Neuregulin-1 EGF-like domain. As to the kind of experiment: binders of neuregulin-1 EGF-like domain, primary screen, biochemical, small-molecule microarray, 635 nm fluorescence (AID 1081).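 Also: binding of the protein to compounds printed on small-molecule microarray slides.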 Conditions: small-molecule microarray binding, higher = more signal.
Experiment [8] in a line: FRG1 promoter luciferase signal modulators, primary screen, FRG1 inhibition for FSHD, cell-based, C2C12 myotubes, firefly/Renilla luciferase, luminescence (AID 1084). As to conditions: higher = more signal, called active from +8 up or from −8 down.
Experiment [9] can be described thus: binders of probe aFST on microarray, primary screen, stem cell growth factor project, biochemical, small-molecule microarray, fluorescence 635/667 (AID 1086).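 Also: score merges 667 nm fluorescence with signal-to-noise of each printed compound spot.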 Conditions: higher = more signal.
The nature of experiment [10]: binders of probe aHhip on microarray, primary screen, stem cell growth factor project, biochemical, small-molecule microarray, fluorescence 635/667 (AID 1087).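 Also: score merges spot fluorescence at 667nm with spot signal to noise ratio.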 As to conditions: higher = more signal.
The test system of experiment [11] is PRMT1 (protein arginine N-methyltransferase 1). As to the kind of experiment: PRMT1 binders on small-molecule microarrays, primary screen, biochemical, small-molecule microarray, 635 nm fluorescence (AID 1088).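 Also: binding of Prmt1 protein to compounds spotted on small-molecule microarray slides.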 As to conditions: small-molecule microarray binding, higher = more signal.
A short description of experiment [12]: yeast growth modulation, basal conditions, primary screen, YJM789 clinical isolate, OD600, 24 h (AID 1089).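 Also: growth of clinical yeast isolate S. cerevisiae YJM 789 seeded 1000 cells per well; test concentration not given here.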 Conditions: S. cerevisiae YJM789 growth, higher = more signal, called active from +8 up or from −8 down.
Experiment [13] in a line: fission yeast growth modulation, primary screen, strain 972, OD600, 24 h, no modulator (AID 1090).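 Also: basal condition with compound alone and no growth modifier present; test concentration not given here.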 As to conditions: S. pombe 972 growth, higher = more signal, called active from +8 up or from −8 down.
Experiment [14] is described as follows: S. cerevisiae growth modulation with rapamycin, primary screen, strain BY4716, OD600, 96 h (AID 1091). Also: test concentration not given here. As to conditions: higher = more signal, called active from +8 up or from −8 down.
Experiment [15] addresses Torsin-1A-interacting protein 2 (Homo sapiens) (UniProt Q8NFQ8). The experiment is described as follows: LULL1 binders on small-molecule microarray, primary screen, cell lysate, human LULL1 lysate, 635/667 nm fluorescence (AID 1092).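 Also: probe is lysate of COS7 cells overexpressing human LULL1; score merges per-feature 667 nm fluorescence with signal-to-noise.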 As to conditions: hLULL1 lysate binding, 635 nm fluorescence, higher = more signal.
Experiment [16] is described as follows: E. coli growth modulation, two-sided OD650, primary screen, E. coli filamentation project, strain DRC41, 24 h (AID 1093).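 Also: MC1000 strain lacking acrAB efflux and sulA so SOS filamentation is blocked; test concentration not given here.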 Conditions: OD650, 24 h, higher = more signal, called active from +8 up or from −8 down.
Experiment [17] can be described thus: small-molecule microarray binders of probe aLefty2, primary screen, biochemical, biotinylated probe, 635/667 nm fluorescence (AID 1094).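 Also: score merges spot fluorescence near 667 nm with spot signal-to-noise ratio.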 As to conditions: higher = more signal.
Experiment [18] has as its system Noggin (protein binding on small-molecule microarray). The experiment is described as follows: Noggin binders on small-molecule microarray, primary screen, biochemical, 635/667 nm fluorescence (AID 1095).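 Also: score merges 667 nm feature fluorescence with signal to noise over triplicate slides.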 As to conditions: 635 nm fluorescence, higher = more signal.
Experiment [19] deals with Neurogenic locus notch homolog protein 3 (Homo sapiens) (UniProt Q9UM47). As to the kind of experiment: NOTCH3 binders on small-molecule microarray, primary screen, biochemical, 635/667 nm fluorescence (AID 1096). As to conditions: NOTCH3 binding, 635 nm fluorescence, higher = more signal.
Chain of Neurogenic locus notch homolog protein 3 (Homo sapiens) (Q9UM47 whole entry, looked up): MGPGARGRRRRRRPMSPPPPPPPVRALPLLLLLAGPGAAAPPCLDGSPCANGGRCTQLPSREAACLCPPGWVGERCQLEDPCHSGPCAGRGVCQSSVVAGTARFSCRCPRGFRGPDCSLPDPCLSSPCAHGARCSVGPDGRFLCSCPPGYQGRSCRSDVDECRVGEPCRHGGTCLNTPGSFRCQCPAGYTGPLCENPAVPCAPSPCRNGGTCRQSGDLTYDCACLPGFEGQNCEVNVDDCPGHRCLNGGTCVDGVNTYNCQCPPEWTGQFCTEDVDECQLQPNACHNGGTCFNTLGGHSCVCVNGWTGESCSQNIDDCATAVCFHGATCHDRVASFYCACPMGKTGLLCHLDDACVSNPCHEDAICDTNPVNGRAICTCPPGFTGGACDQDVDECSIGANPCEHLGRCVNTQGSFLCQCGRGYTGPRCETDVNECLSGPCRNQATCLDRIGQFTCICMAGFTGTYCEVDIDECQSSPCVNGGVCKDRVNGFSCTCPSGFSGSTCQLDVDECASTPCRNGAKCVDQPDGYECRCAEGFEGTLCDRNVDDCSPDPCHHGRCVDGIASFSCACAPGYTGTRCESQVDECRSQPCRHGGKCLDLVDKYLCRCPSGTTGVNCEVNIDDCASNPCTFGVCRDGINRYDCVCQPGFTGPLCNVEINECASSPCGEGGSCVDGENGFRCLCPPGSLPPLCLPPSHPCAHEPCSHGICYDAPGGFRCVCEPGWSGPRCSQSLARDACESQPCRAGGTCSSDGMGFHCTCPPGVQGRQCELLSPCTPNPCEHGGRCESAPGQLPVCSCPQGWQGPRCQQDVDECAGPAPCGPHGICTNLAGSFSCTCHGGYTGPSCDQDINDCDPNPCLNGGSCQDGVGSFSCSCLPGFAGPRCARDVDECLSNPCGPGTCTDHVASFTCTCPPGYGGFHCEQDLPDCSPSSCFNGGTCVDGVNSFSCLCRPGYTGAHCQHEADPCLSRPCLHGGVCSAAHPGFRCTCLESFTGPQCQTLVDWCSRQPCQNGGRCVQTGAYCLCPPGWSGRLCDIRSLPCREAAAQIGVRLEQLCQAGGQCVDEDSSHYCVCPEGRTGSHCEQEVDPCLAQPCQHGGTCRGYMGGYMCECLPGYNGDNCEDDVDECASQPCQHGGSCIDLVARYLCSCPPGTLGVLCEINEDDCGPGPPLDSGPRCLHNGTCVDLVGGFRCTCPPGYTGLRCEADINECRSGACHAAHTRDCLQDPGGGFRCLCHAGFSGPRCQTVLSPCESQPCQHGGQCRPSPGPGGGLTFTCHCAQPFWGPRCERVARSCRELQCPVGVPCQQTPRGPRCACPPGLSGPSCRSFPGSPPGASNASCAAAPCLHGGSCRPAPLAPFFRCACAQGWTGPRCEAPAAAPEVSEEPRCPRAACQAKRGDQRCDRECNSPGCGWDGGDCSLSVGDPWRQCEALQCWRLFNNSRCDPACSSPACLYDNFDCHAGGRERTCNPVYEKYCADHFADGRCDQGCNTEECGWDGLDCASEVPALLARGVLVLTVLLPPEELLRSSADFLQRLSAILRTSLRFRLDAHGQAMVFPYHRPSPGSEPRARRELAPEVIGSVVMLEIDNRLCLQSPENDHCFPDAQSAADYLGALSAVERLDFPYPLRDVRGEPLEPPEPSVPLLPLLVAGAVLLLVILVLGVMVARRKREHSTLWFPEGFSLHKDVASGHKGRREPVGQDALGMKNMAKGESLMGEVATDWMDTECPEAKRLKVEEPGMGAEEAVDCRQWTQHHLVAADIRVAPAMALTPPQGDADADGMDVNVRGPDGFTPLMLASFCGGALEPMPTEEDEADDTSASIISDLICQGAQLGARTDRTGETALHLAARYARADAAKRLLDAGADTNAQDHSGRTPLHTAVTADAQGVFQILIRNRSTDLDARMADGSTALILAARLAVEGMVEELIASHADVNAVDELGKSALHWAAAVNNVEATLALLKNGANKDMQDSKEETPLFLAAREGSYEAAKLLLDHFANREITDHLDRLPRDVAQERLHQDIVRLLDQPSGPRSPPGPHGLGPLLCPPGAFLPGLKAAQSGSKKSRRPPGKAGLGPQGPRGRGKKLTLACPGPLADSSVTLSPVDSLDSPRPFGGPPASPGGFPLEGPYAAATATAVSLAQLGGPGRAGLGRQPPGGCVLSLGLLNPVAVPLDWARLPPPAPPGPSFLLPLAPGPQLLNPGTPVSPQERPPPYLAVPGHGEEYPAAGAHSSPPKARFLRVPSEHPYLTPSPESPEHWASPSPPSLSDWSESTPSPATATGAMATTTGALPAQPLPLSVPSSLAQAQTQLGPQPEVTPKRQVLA
Experiment [20] is described as follows: small-molecule microarray binders of probe aEGFR, primary screen, biochemical, biotinylated probe, 635/667 nm fluorescence (AID 1097).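 Also: probe is a biotinylated anti-EGFR antibody binding compounds printed on slides; score combines fluorescence near 667 nm and signal to noise of each spot.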 Conditions: higher = more signal.

The source made the active and inactive calls.

Chain of Torsin-1A-interacting protein 2 (Homo sapiens) (Q8NFQ8 whole entry, looked up): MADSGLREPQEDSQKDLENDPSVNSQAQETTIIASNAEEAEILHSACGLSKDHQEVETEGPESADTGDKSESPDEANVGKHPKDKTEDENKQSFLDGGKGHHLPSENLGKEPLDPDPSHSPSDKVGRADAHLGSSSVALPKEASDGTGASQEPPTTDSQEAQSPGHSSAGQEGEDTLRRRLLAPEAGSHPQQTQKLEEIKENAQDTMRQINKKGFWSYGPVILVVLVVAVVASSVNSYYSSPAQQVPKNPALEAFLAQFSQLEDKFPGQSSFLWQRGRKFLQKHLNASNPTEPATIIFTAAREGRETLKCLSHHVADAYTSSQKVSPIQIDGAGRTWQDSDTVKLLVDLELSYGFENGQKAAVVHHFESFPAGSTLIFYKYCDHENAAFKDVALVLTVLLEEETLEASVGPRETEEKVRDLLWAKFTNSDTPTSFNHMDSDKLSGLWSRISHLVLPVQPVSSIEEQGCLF
Chain of Pro-neuregulin-1, membrane-bound isoform (Homo sapiens) (Q02297 whole entry, looked up, the tested form may be a part, canonical isoform): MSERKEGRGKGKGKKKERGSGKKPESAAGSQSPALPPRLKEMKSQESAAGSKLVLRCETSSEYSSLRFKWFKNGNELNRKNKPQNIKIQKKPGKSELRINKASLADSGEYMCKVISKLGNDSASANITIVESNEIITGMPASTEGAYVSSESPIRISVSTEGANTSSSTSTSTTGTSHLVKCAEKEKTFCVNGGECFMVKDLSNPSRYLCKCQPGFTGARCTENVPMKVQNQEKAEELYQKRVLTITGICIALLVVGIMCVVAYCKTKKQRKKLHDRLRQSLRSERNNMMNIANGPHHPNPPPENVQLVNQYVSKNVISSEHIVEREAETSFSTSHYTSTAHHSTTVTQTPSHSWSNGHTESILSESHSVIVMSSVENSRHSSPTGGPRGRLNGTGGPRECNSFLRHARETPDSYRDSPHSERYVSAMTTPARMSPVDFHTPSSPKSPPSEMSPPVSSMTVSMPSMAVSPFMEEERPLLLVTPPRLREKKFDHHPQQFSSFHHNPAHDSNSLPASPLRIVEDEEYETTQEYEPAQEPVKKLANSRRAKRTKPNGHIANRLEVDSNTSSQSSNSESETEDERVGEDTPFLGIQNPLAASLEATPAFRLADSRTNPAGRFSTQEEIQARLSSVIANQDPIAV

For the compound `O=C(NCc1ccccc1)[C@@H]1c2ccccc2C(=O)N(Cc2cc(F)cc(C(F)(F)F)c2)[C@H]1c1ccc(CO)cc1`, the composite z-score was -0.307 in experiment [1]; 0.582 in experiment [2]; -0.0598 in [3]; 0.0655 in experiment [4]; 0.558 in [5]; 0.393 in [6]. Also, the composite z-score is 1.32 in [7]; 0.0906 in [9]; -0.179 in experiment [10]; 1.49 in experiment [11]; 2.82 in experiment [15]; -0.103 in experiment [17]. Also, the composite z-score in experiment [18] was 0.561; in experiment [19] it was 0.791; in [20], 0.021. For the same compound, the z-score in experiment [8] was -1.67 (inactive); in experiment [12] it was 0.314 (inactive); in [13], 0.252 (inactive); in [14], -0.319 (inactive); in [16], 0.387 (inactive).

Regarding `COc1cc(CO)cc(I)c1O[C@H]1C=C(C(=O)NCCO)C[C@@H](N(CCc2cccc(F)c2)C(=O)CCC2CCCC2)[C@@H]1O`, the composite z-score in experiment [1] came to 0.0822; in experiment [2], 0.825; in [3], 0.195; in experiment [4], 0.146; in experiment [5], 0.0011; in experiment [6], 1.27. Besides, the composite z-score in experiment [7] was 1.29; in experiment [9] it was 0.336; in [10], 0.219; in [11] it was 1.55; in experiment [15], 1.7; in experiment [17] it was -0.0632. For the same compound, the results for the composite z-score in experiment [18], in experiment [19] and in experiment [20] were 1.91, 0.922 and -0.0302, respectively. Further, the z-score in experiment [8] is -4.64 (inactive); in [12] it was 0.645 (inactive); in experiment [13] it was -6.99 (inactive); in [14], -1.02 (inactive); in [16], 0.0555 (inactive).

For `COCCOC(=O)N1C(=O)[C@@]2(c3cc(C#CC4(O)CCCCCC4)ccc31)[C@H](c1ccc(O)cc1)N1[C@H](c3ccccc3)[C@H](c3ccccc3)OC(=O)[C@H]1[C@@H]2C(=O)N1CCc2cc(OC)c(OC)cc2C1`, the composite z-score in [1] was 0.244; in [2], -0.287; in experiment [3], -0.116; in experiment [4] it was -0.432; in [5] it was -1.54; in experiment [6] it was 0.449. Also, the composite z-score in experiment [7] is 0.0919; in experiment [9], -0.538; in [10] it was -0.268; in experiment [11], 1.56; in experiment [15] it was 2.41; in [17], -0.0719. Moreover, the results for the composite z-score in [18], in experiment [19] and in [20] were -0.435, -0.551 and -0.226, respectively. In addition, the z-score in [8] was 0.0543 (inactive); in experiment [12], -0.749 (inactive); in experiment [13], -0.395 (inactive); in experiment [14], -0.494 (inactive); in [16], 1.45 (inactive).

On to `C=CC[C@@]1(C(=O)NCCN2CCOCC2)N=C(c2ccc(OCCCO)cc2)O[C@@H]1c1ccccc1CN=[N+]=[N-]`, for which the composite z-score was 1 in experiment [1]; 0.812 in experiment [2]; -0.0524 in experiment [3]; 0.455 in experiment [4]; 0.674 in [5]; 1.26 in [6]. Besides, the composite z-score in [7] was determined as 1.29; in [9], 1.65; in experiment [10], 0.0989; in experiment [11], 1.56; in experiment [15], 3.02; in experiment [17], 0.149. Further, the composite z-score in [18] is -0.0392; in experiment [19], 0.19; in experiment [20], -0.0735. Also, the z-score is -0.484 (inactive) in [8]; -1.46 (inactive) in [12]; -1.18 (inactive) in experiment [13]; -0.548 (inactive) in experiment [14]; 0.0499 (inactive) in experiment [16].

In the case of `C=C(CCCC)/C(=C/C[C@H](OC(C)=O)c1ccc(CO)o1)c1cc(C(=O)OC)ccc1OC`, the composite z-score in experiment [1] is -0.509; in experiment [2] it was -0.296; in [3] it was -0.0333; in experiment [4], 0.525; in [5], -0.0467; in experiment [6] it was 0.714. Further, the composite z-score in [7] was 0.888; in experiment [9] it was 0.439; in experiment [10], -0.0618; in experiment [11] it was 1.56; in [15], 1.8; in [17], -0.0371. The composite z-score in experiment [18] is 1.8; in experiment [19], 1.09; in [20], -0.125. Moreover, the z-score is -0.313 (inactive) in experiment [8]; 1.02 (inactive) in [12]; -1.01 (inactive) in [13]; -0.194 (inactive) in experiment [14]; 1.05 (inactive) in experiment [16].
